Screening data deposited in PubChem by several laboratories.
Sampled rows, rich in hits. Any-hit rate of the full collection: about 4.1%.
Peg3 prom inh: Peg3 promoter activity inhibition; HeLa PEG-Prom luciferase reporter, luminescence, overnight; inhibition, % at 20 µM; actives 1.7% (n = 360,000); AID 588405;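 active = inhibition of at least 50% at 20 µM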
TROY NFkB inh: inhibitors of TROY-dependent NF-kB signaling | Q293 LMP1-TROYcd NF-kB luciferase reporter, 4 h | inhibition, % at 10 µM | actives 0.98% (n = 360,000) | AID 1347056;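 active = compounds whose plate-normalised and pattern-corrected inhibition of the luciferase reporter signal at the single screening dose is 50% or more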
Shn3 3UTR inh: inhibitors of Schnurri-3 3'UTR reporter in osteoblasts; Clone20 osteoblast Shn3 3'UTR firefly luciferase, 24 h; AID 588674; inhibition, % at 12.5 µM; actives 0.52% (n = 360,000);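 active = mean inhibition of at least 75% with every replicate also reaching 75%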;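 note: 0% = median of neutral control wells and 100% = pilot-screen positive control compound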
TWEAK Fn14 block: inhibitors of TWEAK-Fn14 interaction signaling | TWEAK-stimulated Fn14 reporter cells, luciferase luminescence, 8 h | inhibition, % at 10 µM | actives 2% (n = 360,000) | AID 1159606; in the data active = inhibition above about 50%
EBV LMP1 NFkB: Epstein-Barr LMP1 NF-kappaB reporter inhibition; inhibition, % at 12.5 µM; LMP1-induced NF-kappaB luciferase reporter cells, luminescence; actives 0.69% (n = 350,000); AID 504558; in the data active = inhibition above about 41%;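 note: 0% = neutral control wells and 100% = reference inhibitor control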
MITF TRPM1 inh: inhibitors of MITF-driven TRPM1 promoter in melanoma cells; SK-MEL-5 TRPM1 promoter luciferase, 24 h; inhibition, % at 12.5 µM; actives 0.83% (n = 330,000);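 active = mean inhibition across replicates of 60% or more, whatever share of single replicates reaches that level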
* hit, by the source's call; / = no result shown.

SMILES	Peg3 prom inh	TROY NFkB inh	Shn3 3UTR inh	TWEAK Fn14 block	EBV LMP1 NFkB	MITF TRPM1 inh
CCCCn1c(=NC(C)=O)c(C#N)cc2c(=O)n3cccc(C)c3nc21	20.1	-11.2	28.6	-13.4	-3.4	-1.7
O=C(Oc1c(CN2CCOCC2)cc(Cl)c2cccnc12)c1ccccc1Br	33.5	5.0	/	-6.4	19.8	70.4*
CCCNC(=O)c1ccc(N2CCC3(CC2)CC(c2cccc(Br)c2)=NO3)c(NC(=O)c2cccc(C)c2)c1	-7.6	-14.6	14.8	-16.9	16.0	-3.4
Cc1ccc(-n2cc(CNCCCn3cccn3)c(-c3cccc(C)c3)n2)cc1	85.0*	-7.0	15.5	-21.6	5.1	78.9*
Cc1cccc(C(=O)N2CCCC(N3CCN(Cc4ccc5c(c4)OCO5)CC3)C2)n1 (stereo not drawn)	-18.5	-13.7	0.9	0.7	-3.3	4.3
COc1ccc(C(C(=O)NC2CCCCC2)N(C(=O)CCl)c2ccc(Cl)cc2)cc1 (stereo not drawn)	73.5*	9.0	94.1*	53.7*	17.1	78.5*
Brc1ccc(NCc2cccc3ccccc23)nc1	-53.0	-27.7	-3.5	-10.2	-10.6	-27.1
O=C(C(=O)c1cccnc1)c1cccnc1	4.6	-10.5	14.8	-24.6	1.0	-2.7
CCOc1ccc(Nc2nc(N)nc(CCl)n2)cc1	76.6*	-49.1	-35.0	17.6	13.7	16.0
C=CCn1c(-c2ccc(OC)cc2)csc1=Nc1c(C)n(C)n(-c2ccccc2)c1=O	15.2	11.1	23.2	10.1	42.5*	22.7
O=C(Nc1ccc(-c2nc3ccccc3o2)cc1)c1ccc(N2C(=O)C3C4C=CC(C4)C3C2=O)cc1 (stereo not drawn)	-19.9	57.0*	20.1	21.2	-2.5	12.3
CC(C)(C)NC(=O)CCN(/N=C/c1ccccc1F)C1=NS(=O)(=O)c2ccccc21	9.6	-17.6	-14.8	-13.0	-5.0	2.2
O=C(NCc1ccncc1)/C(=C/c1cccc([N+](=O)[O-])c1)NC(=O)c1ccccc1	13.4	7.4	-6.5	-9.2	3.7	12.9
Cc1ccccc1S(=O)(=O)NC(=O)C1(C)CCN1C(=O)c1cccc(F)c1 (stereo not drawn)	-0.8	2.8	8.9	9.3	/	/
COc1ccc(NC(=O)CC2SC(N3CCOCC3)=NC2=O)cc1OC (stereo not drawn)	-3.6	1.9	6.8	-1.2	5.6	5.4
CCOc1ccc(S(=O)(=O)N2CCC(C(=O)NC3CC3)CC2)cc1C	6.9	4.0	5.1	-3.7	-1.6	9.7
CCCN(CCC)c1nc(Cl)nc(NCc2ccco2)n1	9.6	7.3	13.8	75.5*	3.9	-36.7
COc1ccc(C(=O)Nc2cccc3cccnc23)cc1OC	-89.6	-38.9	-16.8	-0.5	-1.0	-53.3
Cc1csc2nc(CNC(=O)c3cccc(C(F)(F)F)c3)cn12	22.0	/	5.0	96.5*	-2.4	4.4
CCC(=O)Nc1nc(-c2ccc3c(c2)CC(C)N3S(C)(=O)=O)cs1 (stereo not drawn)	-84.8	-11.8	-6.3	-18.6	-5.4	-34.9
Oc1ccc(C[C@@H]2CNCCN2CC2(c3ccccc3)CC2)cc1	-7.8	8.4	8.2	6.2	2.8	-13.5
CN(C)S(=O)(=O)c1cccc(C(=O)OCC(=O)c2c(N)n(C)c(=O)n(C)c2=O)c1	9.3	10.2	-1.1	0.4	-0.3	6.1
COc1ccc(F)cc1CSc1nnnn1-c1ccc(O)cc1	17.0	33.6	32.1	29.0	-6.4	10.1
Cc1ccc(S(=O)(=O)N2C[C@@H]3CCCC[C@@H]3[C@@H](C)[C@H]2c2cn(Cc3ccccc3)c3ccccc23)cc1	9.8	42.2	81.0	61.4*	35.0	49.3
O=C1ON=C(c2ccccc2[N+](=O)[O-])/C1=C/c1cccc([N+](=O)[O-])c1O	-2.3	5.6	4.9	14.0	71.3*	5.4
SMILES	Peg3 prom inh	TROY NFkB inh	Shn3 3UTR inh	TWEAK Fn14 block	EBV LMP1 NFkB	MITF TRPM1 inh
COc1ccc(CNC(=O)c2cccc3c(-c4cccnc4)coc23)cc1OC	18.6	50.1*	88.4*	64.0*	/	/
COc1cc(CNc2ncnc3c2ncn3[C@H]2CN(Cc3ccco3)C[C@@H](CO)O2)cc(OC)c1OC	-2.8	-7.0	-2.0	-19.8	/	/
CC(C)NC(=O)N1Cc2cc(C(=O)NC3CCCCC3)nc(-c3cccc(-c4cccnc4)c3)c2[C@@H]1CCO	/	2.0	/	21.8	/	/
Cc1cccc(NC(=O)CCCC(=O)OC(C)C(=O)c2ccccc2)c1 (stereo not drawn)	7.5	0.4	6.5	10.1	-7.7	6.1
CCOc1ccccc1C1CC(=O)Nc2cc3c(cc21)OCCO3 (stereo not drawn)	4.1	22.8	60.9	17.3	12.3	9.4
O=C1C(C=NCc2cccnc2)=C(O)c2ccccc21	-205.2	51.5*	-54.6	26.5	62.0*	-13.6
CN(C)S(=O)(=O)c1cccc(-c2nn(-c3ccccc3)cc2/C=C2\SC(=S)NC2=O)c1	59.9*	66.8*	-1.9	64.4*	7.0	-0.4
CCOc1ccccc1NC(=O)N1CCCc2ccccc21	14.2	74.9*	9.4	16.2	9.0	7.1
CN(C)Cc1c(C(=O)N/N=C/c2ccc(OCc3ccc(F)cc3)cc2)nnn1-c1nonc1N	-37.1	-33.4	4.2	27.1	-11.9	-23.2
CC1(Cc2ccc(F)cc2)C(=O)Nc2ccc(-c3cccnc3)cc21 (stereo not drawn)	13.7	24.7	30.8	64.4*	/	/
COc1ccc(N(C)S(=O)(=O)c2cccc(C(=O)NC3CCCCC3C)c2)cc1 (stereo not drawn)	102.3*	-16.5	-5.7	0.8	4.0	12.4
Cc1ccccc1Cn1cc(NC(=O)c2nn(C)cc2Cl)cn1	-35.4	0.4	-16.1	-8.1	-2.0	-22.2
CCc1nnc(NC(=O)CC(=O)Nc2ccccc2C(=O)O)s1	20.4	-15.0	-16.4	36.5	2.0	24.2
CC(O)C(NC(=O)OCc1ccccc1)C(=O)OCc1ccccc1 (stereo not drawn)	3.8	3.9	14.3	-6.3	5.7	/
COc1cc2c(cc1OC)-c1cc(Nc3ccc4c(c3)OCCO4)nc(=O)n1CC2	-44.4	78.5*	21.2	85.7*	51.1*	-7.4
CCOc1ccc(-c2c(C(=O)N/N=C/c3ccc(O)cc3)nnn2-c2nonc2N)cc1	3.7	-1.3	5.7	9.1	-8.8	4.7
Cc1cc(N2CCCCC2)n2nc(C)c(-c3ccccc3)c2n1	-58.6	11.7	-12.6	0.9	4.4	-24.8
CCOC(=O)c1oc2ccccc2c1CSc1nnnn1-c1ccc(C)cc1	30.4	7.0	-3.0	-6.4	0.7	-7.7
Cc1ccc(C(=O)NC2CCCCCCC2)c(Cl)c1	-41.0	40.5	-5.9	74.7*	8.2	12.2
O=C(CN1CCN(Cc2ccccc2)CC1)Nc1ccc([N+](=O)[O-])cc1C(=O)Nc1ccccc1F	62.5*	23.2	30.4	27.5	5.1	0.2
c1cnc2ccc(C(c3nnnn3C3CCCC3)N3CCN(c4nc5ccccc5s4)CC3)cc2c1 (stereo not drawn)	14.7	-6.0	10.4	-23.1	10.3	-5.1
